Data reported in PubChem BioAssay (NCI).
About 83,000 compounds went through this panel and 20% of them were active in at least one assay; those are over-represented in the sample as a whole.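 Results are percent growth after 48 hours of single-concentration exposure. 100 means growth as in untreated cells, lower positive values show inhibition; negative values down to -100 show cell death.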 Unmarked numbers belong to inactive results. How the source made its calls: active means growth percent below 10; inactive means the rest.

These molecules were tested on SF-268 CNS (assay: NCI-60 one-dose screen, 48 h (100 = growth as untreated, 0 = no growth, -100 = all killed)). Conditions: 10 µM unless noted.
In the case of `O=C1Nc2ccc(Br)cc2/C1=N/c1nc(-c2ccccc2)cs1`, the growth is reported as 79.5%. `CS(=O)(=O)c1ccc(C(=O)N/N=C/c2ccccc2Cl)cc1` was tested, and the growth was 100%. Work on `Cc1ccc(Nc2cccc3ccccc23)cc1` yielded a growth of 92.4%. `CCCCc1nc(Cl)c(C2CC(c3ccc(S(N)(=O)=O)cc3)=NN2c2ccc(C#N)cc2)[nH]1` (stereo not drawn) gave a growth of 91.9%. Work on `O/N=C1\c2ccccc2-c2ccc(Br)cc21` yielded a growth of 102%. Work on `CCN(CC)CCCC(C)Nc1c(-c2ccccc2)cnc2cc(Cl)ccc12` (stereo not drawn) yielded a growth of 77.7%. With `OC(COCc1ccccc1)COCc1ccccc1` the growth was 115%. For `O=C(CC(=O)c1cccc(Cl)c1)c1cccc(Cl)c1`, the growth was 51.4%. `O=C1CCCN1C1CCN2CCCc3cccc1c32` (stereo not drawn) showed a growth of 112%. With `CC(C)(C)[Si](C)(C)OC1[C@@H](CNC(N)=O)O[C@@H](n2cnc3c(NC(=O)Nc4ccccc4)ncnc32)[C@H]1O[Si](C)(C)C(C)(C)C` (stereo partly drawn) the growth was 48.3%. `NC(CCC(=O)NC(CS)C(=O)NCC(=O)O)C(=O)O` (stereo not drawn) gave a growth of 103%. Work on `C/C(=N\NC(=O)CSc1nc2ccccc2c(=O)n1CCc1ccc(S(N)(=O)=O)cc1)c1ccc(Br)cc1` yielded a growth of 99.4%. With `CC(C)CCSc1nc(Nc2ccccc2)c(C#N)c(-c2ccc(F)cc2)n1` the growth was 79.1%. `CCOC(=O)C1OC2(CCCC2)OC1C(=O)OCC` (stereo not drawn) showed a growth of 114%. With `CS(=O)(=O)c1ccc(C(=O)N/N=C/c2ccccc2O)cc1` the growth was 38.4%. `O=C(NCCN1CCCC1)n1cc(-c2ccncc2)c(-c2cc(O)cc(Cl)c2)n1` showed a growth of 92.6%. With `C[C@@H]1N=C(c2ccc3ccccc3c2)Nc2nc3ccccn3c2C1=O` the growth was 58%. Work on `CNCCCn1c2c(c3ccc(Cl)cc3c1=O)C(=O)c1cc(OC)cnc1-2` yielded a growth of 34.7%. With `CC(=O)Oc1ccccc1C(=O)Nc1ncc([N+](=O)[O-])s1` the growth was 18.7%. `O=C1/C(=C/c2ccccc2)SC(=Nc2ccccc2)N1Nc1ccccc1` gave a growth of 26.9%. `Oc1c(C(Nc2cccc3ccccc23)c2ccccc2)ccc2cccnc12` (stereo not drawn) gave a growth of 23.4%. `COc1ccc(CC2c3cc(OC)c(OC)cc3CC[N+]2(C)CCC(=O)OCCCCCOC(=O)CC[N+]2(C)CCc3cc(OC)c(OC)cc3C2Cc2ccc(OC)c(OC)c2)cc1OC` (stereo not drawn) gave a growth of 87.6%. In the case of `CCn1c(Cc2ccccc2Nc2c(Cl)cccc2Cl)nnc1SCC(=O)Nc1ccccc1C(F)(F)F`, the growth is reported as 100%.
